Assay outcomes as filed in PubChem BioAssay.
Only some compounds are listed: those with a hit (about 3% of all), similar ones and a draw of the others.
MITF TRPM1 HTS: activators of MITF-driven TRPM1 promoter activity in SK-MEL-5 cells; SK-MEL-5 TRPM1-promoter luciferase, 24 h; % of positive control, neutral wells = 0; activation, % at 12.5 µM; 300,000 compounds, 0.75% hits;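 active = mean activation of at least 80% with every replicate also reaching 80%; inconclusive = mean reaches 80% but some replicate falls short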;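 also: 0% = neutral control wells and 100% = parthenolide positive control wells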
Statin myotox sup: suppression of simvastatin myotoxicity. C2C12 myotubes + simvastatin, ATP luminescence, 48 h; scaled: DMSO 0, geranylgeraniol control 100. rescue of ATP level, % at 7.49 µM. 330,000 compounds, 0.78% hits;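 active = mean ATP rescue above about 67%, or every replicate alone reaching that limit, limit read from the data, passing the limit was not always enough; inconclusive = no clear call, values can overlap the other calls; inactive = mean under the limit and some replicate under it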;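 also: myotubes were challenged with 10 µM simvastatin during compound exposure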
esBAF inh: inhibitors of esBAF chromatin remodeling in mouse ES cells. Bmi1-luciferase knock-in reporter, 24 h; 100% = twice the neutral-well signal. reporter increase, % at 12.5 µM. 350,000 compounds, 2% hits; in the data active = activation above about 40%; inconclusive = no clear call, values can overlap the other calls;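 also: 0% = median of the plate's neutral control wells and 100% = double that signal; a rise in the Bmi1 reporter signal indicates esBAF inhibition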
Wnt act: activates Wnt/beta-catenin signaling in a reporter cell assay | activator, plate reader | 300,000 compounds, 1.2% hits | activation, % at 9.35 µM; in the data active = activation above about 30%, passing the limit was not always enough; inconclusive = no clear call, values can overlap the other calls;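 also: 0% = neutral control wells and 100% = positive control wells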
An asterisk follows results filed as active; ? = inconclusive; / = no result shown.

SMILES	MITF TRPM1 HTS	Statin myotox sup	esBAF inh	Wnt act
C[C@H](CO)N1C[C@H](C)[C@H](CN(C)C)OCCCC[C@H](C)Oc2ccc(NC(=O)Nc3ccc(F)cc3)cc2C1=O	/	-12.5	-2.5	/
COc1ccc(-c2coc3cc(O)ccc3c2=O)cc1	75.9	7.5	15.1	47.0*
CO[C@@H]1CC[C@@H]2CCN(C)C(=O)[C@@H](C)CN(C)C(=O)c3cccc(C#N)c3OC[C@@H]1O2	/	-3.0	-9.5	/
COc1ccc(-c2cc(C(=O)NC3CCCC3)c3ccccc3n2)cc1OC	1.1	-2.0	6.1	-2.1
CC(C)COc1ccc(C(=O)Nc2ccccc2[N+](=O)[O-])cc1	49.4	/	/	79.6*
O=C(COC(=O)c1c2c(nc3ccccc13)/C(=C\c1ccco1)CC2)NC1CCCC1	-3.2	-3.9	11.6	-3.2
CCCC#Cc1cnc2c(c1)C(=O)N([C@@H](C)CO)C[C@@H](C)[C@@H](CN(C)C(=O)c1cnccn1)O2	/	24.4	0.6	/
COC(=O)C[C@H]1CC[C@H]2[C@@H](COc3ccc(NC(=O)NC(C)C)cc3C(=O)N2C)O1	/	9.5	0.7	/
COc1cccc(CNS(=O)(=O)c2ccc3c(c2)CCN3C(=O)C2CC2)c1	7.8	/	/	-0.9
C[C@H](CO)N1C[C@H](C)[C@H](CN(C)C(=O)Nc2ccc(F)cc2)Oc2ccc(NC(=O)Nc3ccc(C(F)(F)F)cc3)cc2C1=O	/	30.0	-2.5	/
c1ccc(CCc2nc3ccccc3[nH]2)cc1	69.0	-7.9	20.4	41.9*
O=C(CCc1ccccc1)Nc1ccc(NC(=O)c2ccco2)nc1	?	-15.6	36.4	35.8*
CCOc1ccc2nc(SCC#N)c(C#N)cc2c1	-5.6	80.5*	-8.1	81.5*
O=C(N[C@H]1CC[C@H](CCn2cc(-c3ccccc3)nn2)O[C@H]1CO)c1cnccn1	/	2.0	2.5	/
S=c1[nH]nc(-c2ccncc2)n1/N=C/C=C/c1ccccc1	/	/	/	6.4
Cc1ccc(-c2cc(-c3ccccc3Cl)[nH]n2)c(O)c1	70.8	-34.3	51.7*	29.9
Cc1ccc(C)c(S(=O)(=O)N(C(=O)c2ccncc2)c2ccc(OC(=O)c3ccncc3)cc2)c1	3.4	/	/	47.7*
COc1cccc(NC(=O)Nc2cc(C)ccc2F)c1	/	2.5	61.1*	/
Cc1cccc(/C=C(\c2nc3ccccc3[nH]2)S(=O)(=O)c2ccccc2)c1	-84.6	77.9*	4.7	40.5*
c1ccc(-c2csc(N3CCCCCC3)n2)cc1	54.5	13.0	42.8*	/
COc1ccccc1C(=O)N/C(N)=N/c1nc2ccccc2o1	26.6	-16.5	50.7*	0.2
O=C(CSc1nnc(C2CCCCC2)o1)Nc1ccccc1Cl	109.5*	-10.9	62.0*	21.1
Cc1ccc(-c2nc(N)s[n+]2-c2ccccc2)cc1	10.0	/	/	53.5*
COc1ccc(Nc2oc(-c3ccc(Cl)cc3)nc2C#N)cc1	31.0	-30.3	58.2*	13.5
Cc1ccc(/C=N/Nc2ncnc3nc[nH]c23)cc1	73.7	4.6	-0.4	47.0*
SMILES	MITF TRPM1 HTS	Statin myotox sup	esBAF inh	Wnt act
C[C@@H]1CN([C@H](C)CO)C(=O)c2cc(Br)cnc2O[C@H]1CN(C)C(=O)Nc1ccccc1	/	-1.1	-9.9	/
O=C(Cc1ccccc1F)Nc1nc(-c2ccc(F)c(F)c2)cs1	83.2*	11.4	65.1*	9.1
Cc1noc(C)c1NC(=O)N(C)C[C@@H]1Oc2cc(C#CCN(C)C)ccc2S(=O)(=O)N([C@@H](C)CO)C[C@H]1C	/	0.8	-2.6	/
CCOc1ccc(-c2ccc(SCC(=O)NC3CCCCC3)nn2)cc1	94.5*	-9.7	?	20.4
O=C(Cn1cnc2c(nnn2-c2ccccc2)c1=O)N1CCOCC1	4.5	-5.7	-1.5	-2.1
CCC(=O)NC(c1ccccc1)c1nc2ccccc2[nH]1 (stereo unspecified)	44.2	2.8	48.6*	/
COc1cc(OC)c(C2=NOC(C(=O)N3CCCc4ccccc43)C2)cc1Cl (stereo unspecified)	10.4	134.9*	-0.6	/
CC(=O)N1CCc2cc(S(=O)(=O)C(C)CC(=O)Nc3ccc(OC(F)(F)F)cc3)ccc21 (stereo unspecified)	28.9	6.7	45.5*	5.8
Cc1noc(C)c1S(=O)(=O)Nc1ccc2c(c1)C(=O)N([C@H](C)CO)C[C@@H](C)[C@H](CN(C)C(=O)NC1CCCCC1)OCCCC[C@@H](C)O2	/	13.6	15.8	/
COc1ccccc1C#Cc1cnc2c(c1)C(=O)N([C@@H](C)CO)C[C@@H](C)[C@H](CN(C)C(=O)CC1CC1)O2	/	20.3	-0.2	/
COc1ccccc1C(=O)Nc1ccc2nc3n(c(=O)c2c1)CCCC3	26.7	-6.8	17.9	2.0
Cc1ccccc1S(=O)(=O)NCC[C@H]1CC[C@H](NC(=O)C2CCOCC2)[C@@H](CO)O1	/	17.8	3.0	/
CC(C)c1ccc(NC(=O)C2CC(=O)N=C(N)S2)cc1 (stereo unspecified)	/	138.2*	4.5	0.1
C/C(=C\C(=O)c1ccc(C)cc1)Nc1cccc(O)c1	65.5	14.5	72.4*	/
Cc1noc(C)c1S(=O)(=O)Nc1ccc2c(c1)CC(=O)N([C@@H](C)CO)C[C@H](C)[C@H](CN(C)Cc1ccc(-c3ccccc3)cc1)O2	/	-5.1	-3.1	/
COc1ccc(NC(=O)N(C)C[C@@H]2OCCCC[C@@H](C)Oc3ccc(NC(=O)Nc4c(C)noc4C)cc3C(=O)N([C@H](C)CO)C[C@H]2C)cc1	/	-16.9	7.1	/
CCC(=O)NC(=S)Nc1ccc(NC(=O)c2ccc(OC)cc2)cc1	-12.7	/	/	-1.2
Cc1nc2sc(C(=O)Nc3ccccc3)c(N)c2c(C)c1[N+](=O)[O-]	44.7	/	/	36.3*
Cc1ccc(C)c(OCc2cc(C(=O)N3CCNC(=O)C3)no2)c1	13.1	0.6	2.9	3.7
CC1(C)C2CCC1(C)C(OC(=O)CNc1ccccc1)C2 (stereo unspecified)	12.8	/	/	-1.1
N#CCNC(=O)c1cccn1-c1ncc(C(F)(F)F)cc1Cl	-2.8	3.4	-0.7	38.2*
CC(C)CC#Cc1ccc2c(c1)O[C@@H](CN(C)C(=O)Cc1ccccn1)[C@@H](C)CN([C@@H](C)CO)S2(=O)=O	/	18.9	7.2	/
COc1ccc(Br)cc1C1SCCN1S(C)(=O)=O (stereo unspecified)	-5.2	118.2*	-0.8	-2.1
COc1ccc(-c2cc(C(=O)N3CCCCC3)no2)cc1OC	60.6	-9.7	58.6*	-3.7
COc1cccc(OCc2cc(C(=O)NC(C)c3cnn(C)c3C)no2)c1 (stereo unspecified)	45.0	7.4	43.8*	9.1
SMILES	MITF TRPM1 HTS	Statin myotox sup	esBAF inh	Wnt act
Cc1ccc(-c2ccc3c(c2)O[C@@H](CN(C)C(=O)C2CCC2)[C@@H](C)CN([C@@H](C)CO)S3(=O)=O)cc1	/	19.1	-2.0	/
Cc1noc(C)c1NC(=O)N[C@H]1CC[C@@H](CC(=O)NCCCN(C)C)O[C@@H]1CO	/	4.7	5.3	/
COCC(=O)N(C)C[C@H]1Oc2cc(C#Cc3ccccc3)ccc2S(=O)(=O)N([C@H](C)CO)C[C@@H]1C	/	18.4	3.8	/
N#C/C(=C1/CCCCCN1)c1nc2ccccc2s1	1.4	9.4	57.1*	/
NC(=O)c1cc(Cl)ccc1OCC(=O)Nc1ccc2c(c1)OCO2	57.3	-27.3	-48.4	67.8*
CCc1nc2c(sc3nc4c(cc32)COC(C)(C)C4)c(=O)n1CCN(CC)CC	1.7	0.2	-3.1	-1.6
CS(=O)(=O)Nc1ccc2c(c1)[C@H]1C[C@@H](CC(=O)NCc3ccc(Cl)cc3)O[C@H](CO)[C@H]1O2	/	1.4	4.1	/
